# Assay results from PubChem BioAssay (NCI).
# Values joined by “and” are separate entries in the source; they are usually repeats but may differ in a detail not shown here. Identical values can stand only once. About 83,000 compounds went through this panel and 20% of them were active in at least one assay; those are over-represented in the sample as a whole.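 Note: values are percent growth. 100 is the growth of untreated cells, values between 100 and 0 indicate rising inhibition; between -100 and 0 indicates cell death.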 Active and inactive are the calls of the source. The calls were made as follows: active = growth percent below 10; inactive = the rest.
# Legend:
# Experiment in all cases: NCI-60 one-dose screen, 48 h (100 = growth as untreated, 0 = no growth, -100 = all killed)
# Conditions in all cases: 10 µM unless noted
# HCT-15 colon = tested on: HCT-15 colon
# HT29 colon = tested on: HT29 colon
# SNB-75 CNS = tested on: SNB-75 CNS
# SNB-19 CNS = tested on: SNB-19 CNS
# U251 CNS = tested on: U251 CNS
# PC-3 prostate = tested on: PC-3 prostate
# SK-MEL-5 melanoma = tested on: SK-MEL-5 melanoma
# UACC-62 melanoma = tested on: UACC-62 melanoma
# LOX IMVI melanoma = tested on: LOX IMVI melanoma
# SK-MEL-28 melanoma = tested on: SK-MEL-28 melanoma
# SK-MEL-2 melanoma = tested on: SK-MEL-2 melanoma
# EKVX NSCLC = tested on: EKVX NSCLC
# SN12C renal = tested on: SN12C renal
# UO-31 renal = tested on: UO-31 renal
# TK-10 renal = tested on: TK-10 renal
# ACHN renal = tested on: ACHN renal
# CAKI-1 renal = tested on: CAKI-1 renal
# A498 renal = tested on: A498 renal
# CCRF-CEM leukemia = tested on: CCRF-CEM leukemia
# MOLT-4 leukemia = tested on: MOLT-4 leukemia
SMILES,growth (HCT-15 colon),growth (HT29 colon),growth (SNB-75 CNS),growth (SNB-19 CNS),growth (U251 CNS),growth (PC-3 prostate),growth (SK-MEL-5 melanoma),growth (UACC-62 melanoma),growth (LOX IMVI melanoma),growth (SK-MEL-28 melanoma),growth (SK-MEL-2 melanoma),growth (EKVX NSCLC),growth (SN12C renal),growth (UO-31 renal),growth (TK-10 renal),growth (ACHN renal),growth (CAKI-1 renal),growth (A498 renal),growth (CCRF-CEM leukemia),growth (MOLT-4 leukemia)
CCCCCCCCCCCCOc1ccccc1C=O,101% (inactive),96.7% (inactive),80.6% (inactive),98.4% (inactive),87.4% (inactive),108% (inactive),101% (inactive),102% (inactive),90.1% (inactive),106% (inactive),112% (inactive),97% (inactive),93.7% (inactive),65.1% (inactive),118% (inactive),101% (inactive),84.9% (inactive),116% (inactive),79.9% (inactive),78.3% (inactive)
COc1ccc(S(=O)(=O)N2CCOCC2)cc1NC(=O)c1[nH]c(C)c2c1CCCCC2=O,104% (inactive) and 26.9% (inactive),112% (inactive) and 31.7% (inactive),101% (inactive) and 7.61% (active),98.7% (inactive) and 64.1% (inactive),97.9% (inactive) and 63.2% (inactive),46.4% (inactive),97.8% (inactive) and 70.9% (inactive),98.2% (inactive) and 33.3% (inactive),98.6% (inactive) and 23.5% (inactive),101% (inactive) and 62.5% (inactive),105% (inactive) and 67.5% (inactive),103% (inactive) and 54% (inactive),98.3% (inactive) and 64.4% (inactive),90.5% (inactive) and 32% (inactive),103% (inactive) and 28.5% (inactive),107% (inactive) and 50.6% (inactive),96.6% (inactive) and 15.7% (inactive),–,111% (inactive) and 58.9% (inactive),–
CCCCCN(CCCCC)CC(O)c1cc2c(c3ccccc13)CCCC2 (stereo not given),52.2% (inactive) and 52.1% (inactive),15.4% (inactive) and 16.2% (inactive),86.9% (inactive) and 70.7% (inactive),88.3% (inactive) and 83.6% (inactive),63% (inactive) and 62% (inactive),35.7% (inactive) and 57.9% (inactive),61.1% (inactive) and 36.3% (inactive),25.4% (inactive) and 58.2% (inactive),43.1% (inactive) and 40.8% (inactive),89.1% (inactive) and 57.1% (inactive),79.1% (inactive) and 97.2% (inactive),77.9% (inactive) and 46% (inactive),72.1% (inactive) and 75.1% (inactive),39.7% (inactive) and 44.7% (inactive),87.5% (inactive) and 73.4% (inactive),55.8% (inactive) and 49% (inactive),34.5% (inactive) and -32% (active),108% (inactive) and 39.3% (inactive),52.9% (inactive) and 57.2% (inactive),41.7% (inactive) and 61.7% (inactive)
CC(C)Oc1ccc2cc(-c3nn(CC4CCNCC4)c4ncnc(N)c34)ccc2c1,61.9% (inactive) and -7.35% (active),37.9% (inactive) and -13.1% (active),59% (inactive) and -38.7% (active),92.7% (inactive) and 24.8% (inactive),77.7% (inactive) and -11.9% (active),65.1% (inactive) and 16.6% (inactive),59.8% (inactive) and -94.4% (active),-65.3% (active),69.8% (inactive) and -80.3% (active),79.1% (inactive) and -85.7% (active),100% (inactive),97.4% (inactive) and 26.2% (inactive),79.7% (inactive),71.6% (inactive) and 36.9% (inactive),82.2% (inactive) and 14.6% (inactive),88.1% (inactive) and 14.1% (inactive),106% (inactive) and 31% (inactive),75% (inactive) and 16.7% (inactive),60.6% (inactive) and -23% (active),29% (inactive) and -23.8% (active)
O=[N+]([O-])c1ccc(-n2[nH]nnc2=S)cc1,97.5% (inactive),99.2% (inactive),89.1% (inactive),98.1% (inactive),108% (inactive),92% (inactive),122% (inactive),94.6% (inactive),94.4% (inactive),106% (inactive),109% (inactive),101% (inactive),94% (inactive),80.5% (inactive),116% (inactive),102% (inactive),95.6% (inactive),95.1% (inactive),–,102% (inactive)
CNC(=O)c1cccnc1,103% (inactive),105% (inactive),92.5% (inactive),105% (inactive),92.3% (inactive),96.9% (inactive),107% (inactive),113% (inactive),92.9% (inactive),116% (inactive),118% (inactive),110% (inactive),111% (inactive),84.8% (inactive),103% (inactive),104% (inactive),92.1% (inactive),85.6% (inactive),–,106% (inactive)
COc1cc(Nc2nc3ccccc3nc2NS(=O)(=O)c2ccc(NC(=O)c3ccc(C)c(OC)c3)cc2)cc(OC)c1,60.3% (inactive) and 13.4% (inactive),53.7% (inactive) and 5.41% (active),32% (inactive) and -34.7% (active),68.2% (inactive) and 39.1% (inactive),55.4% (inactive) and 21.5% (inactive),21.5% (inactive) and 11.1% (inactive),85.3% (inactive) and -25.7% (active),56.4% (inactive) and -32.5% (active),52.7% (inactive) and 2.52% (active),63.8% (inactive) and -17.5% (active),45.7% (inactive),40.1% (inactive) and 8.65% (active),–,12.2% (inactive) and -20% (active),54.1% (inactive) and -35.5% (active),53.1% (inactive) and 1.39% (active),62.2% (inactive) and -11.6% (active),18.9% (inactive) and -44.3% (active),–,37.5% (inactive) and 7.47% (active)
COc1ccc2nc(Cl)cc(C)c2c1,99.2% (inactive) and 101% (inactive),101% (inactive) and 105% (inactive),99.2% (inactive) and 98.3% (inactive),98.1% (inactive) and 111% (inactive),98.9% (inactive) and 108% (inactive),99.2% (inactive) and 82.3% (inactive),98.8% (inactive) and 120% (inactive),94.4% (inactive) and 95.2% (inactive),105% (inactive) and 113% (inactive),104% (inactive) and 118% (inactive),99.6% (inactive),80.4% (inactive) and 97.6% (inactive),107% (inactive) and 103% (inactive),84.9% (inactive) and 107% (inactive),73.7% (inactive) and 78.9% (inactive),105% (inactive) and 118% (inactive),85.6% (inactive),–,100% (inactive) and 88.9% (inactive),100% (inactive) and 76.5% (inactive)
O=C1c2ccccc2C(=O)N1/N=C/c1ccc2c(c1)OCO2,98.2% (inactive),94.3% (inactive),104% (inactive),93% (inactive),99.8% (inactive),74.1% (inactive),105% (inactive),90.3% (inactive),100% (inactive),103% (inactive),95.1% (inactive),116% (inactive),–,81.2% (inactive),102% (inactive),94.2% (inactive),110% (inactive),–,93.1% (inactive),86.3% (inactive)
S=C1SCN(Cc2ccccc2)CN1Cc1ccccc1,39.8% (inactive),65.4% (inactive),76.1% (inactive),96.4% (inactive),80.2% (inactive),46.6% (inactive),87.1% (inactive),82.5% (inactive),69.3% (inactive),103% (inactive),85% (inactive),98.5% (inactive),90.5% (inactive),26.7% (inactive),75.2% (inactive),84.5% (inactive),76.1% (inactive),–,40.4% (inactive),70.6% (inactive)
